The campaign covered roughly 13,000 compounds. About 3,200 (25%) showed an effect of 50% or more. This is one part of the list.

The experiment concerns P. falciparum stage V gametocytes. The arrangement: BacTiter-Glo ATP luminescence viability of purified stage V gametocytes in 384-well plates, per cent inhibition versus DMSO. Conditions: 48 h, 5 µM; inhibitor.
For the compound `CC(C)c1ccc(NC(=O)c2ccc(CN3CCCN(Cc4cccc(Cl)c4)CC3)cc2)cc1` [TCMDC-136418], the % Inhibition – broadly, the change of the read-out against control, counted positive when it falls – was 3.705%.

For the compound `Cn1c(=O)c(-c2c(Cl)cccc2Cl)cc2cnc(Nc3ccc(N4CCOCC4)cc3)nc21` [TCMDC-137156], the “% Inhibition” value is on record as -23.94%.

For `CCCNCc1ccc(-c2ccc(CN(CCOC)C(=O)COc3ccccc3Cl)cc2)nc1` [TCMDC-141541], the “% Inhibition” value was determined as 51.3%.

Turning to `O=C(c1ccccc1)N1COCC(CCN2CCC(N3CCCC3)CC2)(c2ccc(Cl)c(Cl)c2)C1` (centres unmarked) [TCMDC-141760], the “% Inhibition” value was determined as 43.61%.

`CCCCCCCc1c(C)[nH]c2ccc(F)cc2c1=O` [TCMDC-137269]: the “% Inhibition” value came to 73.68%.

Turning to `Cc1[nH]c2c(C)cc(NS(C)(=O)=O)cc2c1C1CCN(CC2CCN(C(=O)/C=C/c3ccc(Cl)c(Cl)c3)CC2)CC1` [TCMDC-140173], the “% Inhibition” value is on record as -57.53%.

Consider `CC1Cc2ccccc2N1S(=O)(=O)c1cc(OCC(F)(F)F)ccc1OCC(F)(F)F` (centres unmarked) [TCMDC-124044], for which the “% Inhibition” value is -9.787%.

In the case of `Cc1c[nH]c2cc(/C=C/C(=O)NC3CCC(CCN4CCc5ccc(C#N)cc5CC4)CC3)ccc12` (centres unmarked) [TCMDC-139663], the “% Inhibition” value is 21.27%.

Turning to `COc1ccc(NC(=O)[C@H](Cc2ccccc2)Nc2cc(C)nc(NCC3CCCCC3)n2)cc1` [TCMDC-134929], the “% Inhibition” value is recorded as 14.59%.

Consider `c1ccc(COc2ccc(Nc3ncnc4ccc(-c5ccc(CN6CCSCC6)o5)cc34)cc2)cc1` [TCMDC-138242], for which the “% Inhibition” value is 13.7%.

Turning to `Cc1cc(F)ccc1-c1nc(N(C)CCN(C)C(=O)N(C)c2ccccc2)nc2c1ccc(=O)n2-c1c(F)cccc1F` [TCMDC-141720], the “% Inhibition” value is 17.64%.

Take `O=C1OC2(CCN(Cc3cccc(-c4ncc[nH]4)c3)CC2)CN1CCNCc1ccccc1` [TCMDC-136733]: the “% Inhibition” value is -38.21%.

As to `CCCc1ccccc1Nc1nc(C)cc(N(CC)CCCN2CCCCC2)n1` [TCMDC-132434], the “% Inhibition” value worked out at 49.3%.

Consider `COc1ccc(N2CCN(CCCC/C=C/c3ccc(NC(=O)c4cc(Cl)cc(Cl)c4)cc3)CC2)c(OC)c1` [TCMDC-138219], for which the “% Inhibition” value was determined as 10.07%.

`O=C(Nc1ccccc1)N(Cc1ccc(-c2ccc(CNCc3ccc4c(c3)OCO4)cc2)cc1)C1CCN(Cc2ccccc2)CC1` [TCMDC-140604]: the “% Inhibition” value is 20.36%.

With `COc1cc(F)c2nccc([C@@H](O)CN3CCC(NCc4ccc5c(n4)NC(=O)CS5)CC3)c2c1` [TCMDC-141566], the “% Inhibition” value is reported as 6.174%.

As for `COc1ccc(NC(=O)CCNc2cc(C)nc(NCc3ccccc3C)n2)cc1` [TCMDC-134899], the “% Inhibition” value was 34.68%.

Take `FC(F)(F)c1ccc2[nH]c(-c3ccc(-c4ccc(CNCC5CCCO5)cc4)s3)nc2c1.O=C(O)C(F)(F)F` (centres unmarked) [TCMDC-133092]: the “% Inhibition” value is given as -19.94%.

For `CC(C)CNCc1ccc(-c2ccc(CNC3CCN(Cc4ccccc4)CC3)cc2)cc1` [TCMDC-140488], the “% Inhibition” value is listed as 73.02%.

For `Cc1cccc(C(=O)N2CCN(Cc3cccc(NC(=O)c4cccs4)c3)CC2)c1` [TCMDC-136328], the “% Inhibition” value amounted to 7.958%.

In the case of `COC(=O)c1cccc(CNCc2cccc(-c3csc(-c4nc5ccccc5[nH]4)c3)c2)c1` [TCMDC-132943], the “% Inhibition” value is listed as -44.21%.

As for `CCOC(=O)C(CO)NC(=O)c1ccc([N+](=O)[O-])o1` (centres unmarked) [TCMDC-131608], the “% Inhibition” value came out at 22.85%.

`COc1ccc(OCCCN2CCCCC2)cc1S(=O)(=O)c1ccc(OCc2ccc(C(F)(F)F)cc2)cc1` [TCMDC-132410]: the “% Inhibition” value is 92.2%.

Turning to `CCN(CC)S(=O)(=O)c1ccc(CCOCCCCCNCC(O)c2cc(Cl)c(N)c(Cl)c2)s1` (stereo not drawn) [TCMDC-132091], the “% Inhibition” value is reported as 31.84%.

On to `Cc1nc2ccccc2c(=O)n1/N=C/c1ccccc1[N+](=O)[O-]` [TCMDC-125512], for which the “% Inhibition” value is on record as 2.657%.

On to `O=S(=O)(c1ccccc1C(F)(F)F)C1CC2CCC(C1)N2S(=O)(=O)c1ccc(Cl)c(C(F)(F)F)c1` (stereo not drawn) [TCMDC-134268], for which the “% Inhibition” value was found to be 33.38%.

For `COc1cccc(NC(=O)Nc2c(-c3cccc(C(F)(F)F)c3)c(C(F)(F)F)nn2C)c1` [TCMDC-124575], the “% Inhibition” value was 19.24%.

With `COc1cc(OCCCCCCON2C(N)=NC(N)=NC2(C)C)cc(OC)c1OC` [TCMDC-131371], the “% Inhibition” value stood at 3.006%.

Regarding `Cc1nnsc1C(=O)Nc1ccc(-c2cccc(-c3nc4c(C)cccc4[nH]3)c2)cc1` [TCMDC-137087], the “% Inhibition” value worked out at 78.56%.

As for `CC(=O)Nc1ccc(C(=O)Nc2cccc(-c3csc(-c4nc5ccccc5[nH]4)c3)c2)cn1` [TCMDC-132405], the “% Inhibition” value turned out to be 77.44%.

Turning to `CC(=O)Nc1ccc(C(=O)Nc2cccc(-c3ccc(-c4nc5ccccc5[nH]4)s3)c2)cn1` [TCMDC-136821], the “% Inhibition” value is listed as 24.61%.

Regarding `Cn1nc(-c2ccc(NC(=O)Nc3cc(C(F)(F)F)ccc3F)cc2)c2cnc(NCCCCN3CCCC3)nc21` [TCMDC-141585], the “% Inhibition” value was 81.15%.

Take `O=C(/C=C/c1ccc(Cl)c(Cl)c1)NC1CCC(CN2CCC(c3coc4ccccc34)CC2)CC1` (stereo not drawn) [TCMDC-140260]: the “% Inhibition” value is -37.97%.

Consider `NCC1CCCN1Cc1cccc(-c2ccc(-c3nc4ccc(C(F)(F)F)cc4[nH]3)cc2)c1` (centres unmarked) [TCMDC-132996], for which the “% Inhibition” value is reported as 21.42%.

Take `COc1ccc(Cl)cc1N1CCN(CCCNC(=O)c2ccc(-c3nc4cc(Cl)c(F)cc4[nH]3)s2)CC1` [TCMDC-140102]: the “% Inhibition” value is 7.975%.

Take `CCCCCN1CCCC(NS(=O)(=O)c2ccc(C(=O)Nc3ccc(C(F)(F)F)cc3)cc2)C1` (centres unmarked) [TCMDC-133677]: the “% Inhibition” value worked out at 16.66%.

As to `O=C(Nc1ccc(Br)cc1)N(CCN1CCOCC1)CC(O)COCc1ccc(F)cc1` (centres unmarked) [TCMDC-141489], the “% Inhibition” value is given as 29.66%.

As to `OCCN1CCN(Cc2cccc(-c3ccc(-c4nc5ccc(C(F)(F)F)cc5[nH]4)cc3)c2)CC1` [TCMDC-133031], the “% Inhibition” value is recorded as 3.481%.

`FC(F)(F)c1ccc2[nH]c(-c3cccc(-c4cccc(CNCC5CCCO5)c4)c3)nc2c1.O=C(O)C(F)(F)F` (centres unmarked) [TCMDC-133102]: the “% Inhibition” value was -56.01%.

Take `Cc1cc(CNCC(CCNc2cc(=O)c3ccccc3[nH]2)NCc2cc(Br)cc(Br)c2)oc1C` (centres unmarked) [TCMDC-140347]: the “% Inhibition” value turned out to be 61.99%.

As to `CCOc1ccc2nc(C)cc(NN=Cc3cccnc3)c2c1` [TCMDC-142047], the “% Inhibition” value was 3.839%.

With `CCc1c[nH]c2c(N3CCCCS3(=O)=O)cc(C(=O)N[C@@H](Cc3ccccc3)[C@H](O)CNCc3cccc(OC)c3)cc12` [TCMDC-134127], the “% Inhibition” value is reported as -6.303%.

For `NC(=NCCc1ccc(Cl)c(Cl)c1)c1ccc2ccccc2c1` [TCMDC-137525], the “% Inhibition” value stood at 0.5254%.

For the compound `O=C(NCCCCN1CCC(c2ccc3c(c2OCC(O)c2ccc(Cl)cc2)CCCC3)CC1)c1ccc(-c2ccc(C(F)(F)F)cc2)cc1` (stereo not drawn) [TCMDC-138749], the “% Inhibition” value was 115%.

Turning to `COc1ccc(C2C(C(=O)Nc3ccc4c(c3)OCO4)c3cc(OC)c(OC)cc3C(=O)N2C)cc1` (centres unmarked) [TCMDC-123593], the “% Inhibition” value was 37.81%.

As for `COc1cc(C2CCN(CCCCNC(=O)c3ccc(NC(=O)c4ccc(Cl)c(Cl)c4)cc3)CC2)ccc1OC(C)C` [TCMDC-138286], the “% Inhibition” value worked out at 111.4%.

As to `O=C(Cc1ccccc1)NC(c1ccccc1)c1ccc2cccnc2c1O` (centres unmarked) [TCMDC-124383], the “% Inhibition” value is listed as 92.16%.

As to `O=C(C=Cc1cccs1)N(CCCn1ccnc1)c1nc2ccc(F)cc2s1` [TCMDC-124928], the “% Inhibition” value was determined as 96.26%.

With `CCCc1cc(=O)[nH]c(-n2nc(C)cc2NC(=O)CC(c2ccccc2)c2ccccc2)n1` [TCMDC-124940], the “% Inhibition” value came to 43.65%.

`CCC(C)NS(=O)(=O)c1ccc2nc(Nc3ccc(C)cc3)n(C(C)C(C)(C)C)c2c1` (centres unmarked) [TCMDC-136230]: the “% Inhibition” value is given as -32.2%.

In the case of `COc1ccc2nc(-c3ccccc3)cc(NCCCNc3cc(-c4ccccc4)nc4ccc(OC)cc34)c2c1.Cl` [TCMDC-137734], the “% Inhibition” value was found to be 124.9%.

In the case of `O=C(Nc1cccc(CN2CCCN(Cc3ncc[nH]3)CC2)c1)c1ccc2ccccc2c1` [TCMDC-141856], the “% Inhibition” value is on record as 45.36%.

In the case of `O=C(N[C@@H](Cc1ccccc1)C(=O)NC1CCCc2ccccc21)c1ccc(O)c(-c2ccc(Cl)c(Cl)c2)c1` (some centres unmarked) [TCMDC-140868], the “% Inhibition” value was 35.62%.

Turning to `O=C(Cn1c2ccccc2c(=O)c2ccc(Cl)cc21)Nc1ccc(C(F)(F)F)cc1` [TCMDC-125568], the “% Inhibition” value is recorded as 64.99%.

`C=Cc1ccccc1C1(O)CCN(CCCCNC(=O)c2ccc(-c3ccc(C#N)cc3)cc2)CC1` [TCMDC-135786]: the “% Inhibition” value is 28.95%.

Consider `Nc1nccc2ccc(-c3cccc4ncccc34)cc12` [TCMDC-133424], for which the “% Inhibition” value was 95.32%.

As to `CCCCC(CC)NC(=O)[C@H]1CNCCN1C(=O)CCCc1ccccc1` (stereo partly drawn) [TCMDC-141269], the “% Inhibition” value came out at -15.01%.

With `CC1(C)N=C(NC(=O)c2ccc([N+](=O)[O-])cc2)N=C(N)N1OCc1ccc2ccccc2c1` [TCMDC-131580], the “% Inhibition” value is 48.26%.

With `CN1CCC(N2CCC(Oc3cccc(C(=O)NCCCC4CCCC4)c3)CC2)CC1` [TCMDC-124677], the “% Inhibition” value is on record as 58.06%.

Turning to `O=C(/C=C/c1ccc(Cl)c(Cl)c1)NCCCCCN1CCCN(C(=O)Nc2ccc(F)c(Cl)c2)CC1` [TCMDC-135755], the “% Inhibition” value was -45.85%.

Consider `Fc1ccc2nc(-c3cccc(-c4ccc(CNCCc5ccncc5)cc4)c3)[nH]c2c1` [TCMDC-132854], for which the “% Inhibition” value is recorded as 81.48%.

As for `CN(C)c1ccc(CN2CCC(NC(=O)c3ccc(-c4cccc(F)c4)s3)CC2)cc1` [TCMDC-134327], the “% Inhibition” value was -0.6628%.

Turning to `Cn1nc(-c2cccc(CN[C@@H]3CCc4ccc(O)cc43)c2)c2cnc(NC3CCCC3)nc21` [TCMDC-135032], the “% Inhibition” value is -0.5073%.

`Cc1ccc(NC(=O)c2c(C)noc2-c2snnc2C)cc1` [TCMDC-125783]: the “% Inhibition” value is 10.03%.

Take `Cc1cc(Cl)c(S(=O)(=O)N2CCc3ccccc32)cc1OCC(=O)NC1CCCCC1` [TCMDC-124369]: the “% Inhibition” value was -19.22%.

For the compound `COc1cc2c(=O)c(Cc3ccc(Cl)cc3)c(C)[nH]c2cc1F` [TCMDC-137280], the “% Inhibition” value is 22.18%.

For `CN(/N=C/c1ccc(Cl)cc1)c1nc(NCCc2ccc(O)cc2)nc(N2CCNCC2)n1` [TCMDC-138544], the “% Inhibition” value stood at 44.17%.

For the compound `CN(Cc1ccc(NC(=O)CCC2CCN(C(=O)/C=C/c3ccc(Cl)c(Cl)c3)CC2)cc1)C1CCOCC1` [TCMDC-140515], the “% Inhibition” value is reported as 8.343%.

The values above are taken from publication PMC4552634, “A New Set of Chemical Starting Points with Plasmodium falciparum Transmission-Blocking Potential for Antimalarial Drug Discovery” (PLoS ONE, 2015).
